From PubChem BioAssay
HIF-2a block = HIF-2a reporter inhibitors, primary screen, luminescence, 786-0 RCC cells | inhibition, % at 18.8 µM | actives 0.72% (n = 360,000) | 786-0 RCC cells HIF-2a reporter, luciferase luminescence, overnight;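 active = inhibition of the luminescence signal of 40% or more relative to plate controls, in a single-dose primary screen at 18.75 µM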
Shn3 inh set2 = reduction of Shn3 3'UTR firefly luciferase signal, primary screen, Schnurri-3 inhibitor project, cell-based, Clone20 osteoblasts, set 2 | Clone20 osteoblast Shn3 3'UTR firefly luciferase, 24 h | inhibition, % at 12.5 µM | actives 0.52% (n = 360,000);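 active = mean inhibition of at least 75% with every replicate also reaching 75%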;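 also: 0% = median of neutral control wells and 100% = pilot-screen positive control compound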
Peg3 promoter = Peg3 promoter-driven luciferase inhibitors, primary screen, cell-based, HeLa, luciferase luminescence; inhibition, % at 20 µM; AID 588405, 2011; actives 1.7% (n = 360,000); HeLa PEG-Prom luciferase reporter, overnight;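 active = inhibition of at least 50% at 20 µM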
TRPM1 prom inh = inhibitors of MITF-dependent TRPM1 promoter reporter, primary screen, cell-based, SK-MEL-5, single point, luciferase. AID 488899, 2010. inhibition, % at 12.5 µM. SK-MEL-5 TRPM1 promoter luciferase, 24 h. actives 0.83% (n = 330,000);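 active = mean inhibition across replicates of 60% or more, whatever share of single replicates reaches that level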
CF NFkB block = inhibitors of PAF-induced NF-kB signaling, primary screen, cell-based, GFP fluorescence, uHTS; AID 588850, 2011; inhibition, % at 5 µM; actives 0.86% (n = 360,000); KKLEB NF-kB-GFP reporter, GFP fluorescence overnight;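 active = at least 50% inhibition at 5 µM, scaled per plate between neutral and stimulator controls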;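 also: PAF is a Pseudomonas aeruginosa culture filtrate used as stimulus; plate controls were PAF-stimulated DMSO wells for no effect and unstimulated DMSO wells for full effect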
KKLEB cytotox = cytotoxicity in KKLEB CF airway cells, primary screen, cytotoxicity control for CF NF-kB inhibitor project, cell-based, uHTS, fluorescence assay plates. KKLEB CF airway cells viability, ATPlite luminescence, overnight; active compounds read low; cells stimulated with P. aeruginosa culture filtrate. AID 602141, 2011. activity change (cytotoxicity), % at 5 µM. actives 0.36% (n = 360,000);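 active = corrected activity change at or below -50% at 5 µM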
Numbers without * were called inactive; . = not tested or not shown. Only some compounds are listed: those with a hit (about 2.8% of all), similar ones and a draw of the others.

SMILES | HIF-2a block | Shn3 inh set2 | Peg3 promoter | TRPM1 prom inh | CF NFkB block | KKLEB cytotox
Cc1c(CCC(=O)NCC(=O)NCC(=O)O)c(=O)oc2cc3oc4c(c3cc12)CCCC4 | 26 | 14 | 4 | 9 | -2 | -2
N#CC(C#N)=NNc1ccc(S(=O)(=O)N2CCCCC2)cc1 | 10 | 5 | 10 | 5 | 71* | -17
Cc1cc(C(=O)NC2CCCc3c2cnn3-c2ccc(C(C)(C)C)cc2)n[nH]1 (stereo not drawn) | -9 | 77 | -17 | 13 | -2 | 6
Cc1n[nH]c(C)c1CCc1nc2c3ccccc3nc(SCC(=O)Nc3ccccc3F)n2n1 | 18 | 72 | 20 | 42 | 13 | -10
Cc1nn(C)c(C)c1CN(C)C(=O)c1nn2c(c1Br)NC(c1cccs1)CC2C(F)(F)F (stereo not drawn) | 26 | 12 | 24 | 15 | 10 | -2
CCOC(=O)CNC(=O)CSc1ncnc2c1cnn2-c1ccc(C)cc1 | 22 | 10 | 29 | -6 | -1 | 0
O=C(Nc1ccc(Cl)cc1)Nc1ccc(N2CCCC2)c(S(=O)(=O)Nc2ccccc2Cl)c1 | -22 | 97* | 46 | 71* | 43 | -41
O=C(CN1CCCCC1)NC(=O)NC1CCCC1 | -22 | -6 | -24 | -13 | 4 | 8
CCOC(=O)c1ccc(NC(=O)c2nc[nH]c2C(=O)NCCCNC(=O)c2[nH]cnc2C(=O)Nc2ccc(C(=O)OCC)cc2)cc1 | 8 | 14 | 13 | -6 | -1 | 3
CCOC(=O)CSc1nnc(NC(=O)c2ccc3c(c2)OCO3)s1 | 54* | 5 | 33 | 5 | -9 | 23
CCn1c(=O)c(=O)[nH]c2cc(C(=O)NC(C)c3ccc(S(N)(=O)=O)cc3)ccc21 (stereo not drawn) | 4 | -2 | -6 | -4 | -2 | -7
Oc1c(I)cc(I)c2cccnc12 | 26 | 94* | 42 | 20 | -12 | 6
CCN(CC)CC(C)(C)C(=O)/C=C/c1ccc(/C=C/C(=O)C(C)(C)CN(CC)CC)cc1 | 91* | 98* | 102* | 93* | 92* | -66*
CCOc1ccc(S(=O)(=O)N2CCC(C(=O)N3CCN(c4ccccc4)CC3)CC2)cc1 | 2 | 16 | 21 | 13 | 1 | 1
C=CCNc1nc(Nc2ccc(OC)c(OC)c2)c2sc(-c3ccccc3)cc2n1 | -194 | 19 | -85 | . | 14 | -9
COC(=O)Cn1c(=O)c2c(nc3n2CC(C)CN3c2ccc(C)c(C)c2)n(C)c1=O (stereo not drawn) | 13 | -5 | 9 | 11 | -29 | -1
Cc1nn(-c2ccccc2)c2nc(N)c(C#N)c(-c3ccc(F)cc3)c12 | 30 | 11 | 91* | 21 | 26 | -19
O=C(NCC1CCCN(Cc2ccc3nonc3c2)C1)c1cccc(C(F)(F)F)c1 (stereo not drawn) | 12 | 4 | 51* | 8 | -10 | -3
CN(C(=O)COC(=O)CCC(=O)c1ccc(F)cc1)C1CCCCC1 | -2 | -25 | 10 | -8 | -30 | 21
CC(O)[C@H]1CN=C(N)N1CCc1cc(C(F)(F)F)cc(C(F)(F)F)c1 (stereo partly drawn) | -2 | -1 | 3 | -8 | 5 | 0
CCOC(=O)c1ccc(N=c2sc(C(=O)OC)cc(=O)n2CCCN2CCOCC2)cc1 | 9 | -23 | 3 | -1 | 13 | -18
Cc1cc(C)c2nc(N3CCC(C(=O)NCCCN4CC(C)CC(C)C4)CC3)sc2c1 (stereo not drawn) | -57 | -41 | 104* | 83* | 17 | -9
CCC(=O)NC1=C(NC(C)c2ccccc2)C(=O)c2ccccc2C1=O (stereo not drawn) | -5 | 10 | -6 | 30 | 12 | 9
COC(=O)c1ccc2c(c1)C(NC(C)=O)CCc1cc(OC)c(OC)c(OC)c1-2 (stereo not drawn) | 23 | 12 | -40 | 35 | 59* | -13
O=C1/C(=N\S(=O)(=O)c2cccs2)C([n+]2cccc(Cc3ccccc3)c2)=C([O-])c2ccccc21 | 2 | . | 34 | 91* | 56* | -3
SMILES | HIF-2a block | Shn3 inh set2 | Peg3 promoter | TRPM1 prom inh | CF NFkB block | KKLEB cytotox
CN(C)CCC(=O)C(Cc1ccccc1)c1ccccc1 (stereo not drawn) | 14 | 3 | 89* | -2 | 20 | -5
CCNS(=O)(=O)c1ccc(CCC(=O)Nc2cc(Cl)ccc2Oc2ccccc2)cc1 | 24 | 58 | 63* | 25 | 15 | -14
CCOC(=O)CN1C(=O)C(=O)N(Cc2ccccc2F)C1=O | 13 | -5 | 0 | -10 | -7 | 2
CC(NS(=O)(=O)c1ccc2c(c1)CC(C)N2C(=O)C1CC1)c1ccccc1 (stereo not drawn) | 12 | 14 | 13 | 3 | 26 | 3
NC1=NC[C@H](c2ccccc2)N1CCc1cc(C(F)(F)F)cc(C(F)(F)F)c1 | 9 | 21 | 98* | 34 | -4 | 0
Cc1cc(N)n2ncc(-c3ccccc3)c2n1 | -268 | -64 | -278 | -67 | 8 | -4
COc1cc(C(=O)ON=C2C3CC4CC(C3)CC2C4)cc(OC)c1OC | -6 | 3 | 76* | 20 | 4 | 4
Cc1cc(Cl)ccc1NC(=O)CN1CCN(C(=O)c2ccco2)CC1 | -7 | 16 | -3 | 4 | 9 | 5
c1ccc2c(NCCc3c[nH]c4ccccc34)c3ccccc3nc2c1 | 44* | 74 | 99* | 88* | -124 | -30
Cc1ccc(/C=C2\SC(=S)N(CCCC(=O)N3CCOCC3)C2=O)cc1 | 58* | -1 | 4 | 11 | 4 | -9
C=C(C)COc1ccc(-c2[nH]ncc2-c2ccccc2)c(O)c1 | 14 | 29 | 12 | 9 | 6 | -2
COc1ccc(CNC(=O)C(c2ccc(C)o2)N(Cc2cccs2)C(=O)Cc2cccs2)cc1 (stereo not drawn) | 5 | -7 | 60* | 11 | 10 | 3
C=CCn1c(C)cc(C(=O)CSc2nnc3c(Cl)cc(Cl)cn23)c1C | -14 | 9 | -6 | 11 | -6 | -70*
c1ccc(CSc2nc3ncccn3n2)cc1 | -236 | -103 | -176 | -67 | -1 | 8
Cn1c(=O)c2[nH]c(CCCCCCCCc3nc4ccccc4[nH]3)nc2n(C)c1=O | 0 | 86* | 23 | 3 | 16 | -14
Oc1cccc(Nc2c3ccccc3nc3ccccc23)c1 | 40 | 65 | 76* | 35 | -96 | -11
CC1(Cc2ccccc2Cl)C(=O)Nc2c(Cl)ccc(Cl)c21 (stereo not drawn) | 3 | 0 | 15 | . | 8 | -9
O=C(Nc1cccc(C(F)(F)F)c1)c1csc([C@@H]2O[C@H](CO)[C@H](O)[C@H](O)[C@H]2O)n1 | -1 | -8 | 0 | . | 0 | 8
O=C(CCc1ccccc1)NNC(=O)c1ccncc1 | 7 | -12 | 8 | -4 | 4 | 3
